Here are results for 30 compounds from PubChem BioAssay AID624351 (Southern Research Specialized Biocontainment Screening …, 2012).

Screen size: about 2,400 compounds; about 1,400 (58%) were called active. So high a share suggests a set chosen from earlier hits. The list shows a part of the results. A number with no mark means an inactive call.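 Rule for the calls: active = inhibition of 30% or more at any tested dose; inconclusive = primary hits over the limit that were never retested; inactive = the rest.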

This assay in a line: coupled detection enzyme interference, dose response, artefact control for MgcRacGAP inhibitor project, biochemical, coupled enzyme counter-screen (AID 624351).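 For inhibition: 0% = median positive control wells and 100% = median negative control wells.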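 Note: signal is the ADP detection kit reading of free GDP without any GAP enzyme.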 The conditions noted are these: ADP Hunter coupled enzyme counter-screen, fluorescence, no MgcRacGAP; series mostly up to 80 µM; inhibition: at the top concentration. Background: Counterscreens check selectivity or assay interference.
Regarding `CCN(CC)CCCNCC(=O)Nc1ccc2c(c1)CCC2`, the “inhibition” value is 17.8%.
`Oc1ccc(N2CCN(C(c3cccs3)c3nnnn3CCc3ccccc3)CC2)cc1` (stereo not given): the half-inhibitory concentration (IC50) is 45.2 µM (active).
For the compound `CCN(CC)c1ccc(Nc2nc(Cl)ncc2Br)cc1`, the IC50 was 49.4 µM (active).
On to `CS(=O)(=O)Cc1nc2ccccc2oc1=O`, for which the IC50 is 74.1 µM (active).
As for `COc1ccc(NC2CCCN(C(=O)CCc3cccc(F)c3)C2)cc1` (stereo not given), the IC50 was 72.9 µM (active).
Turning to `CCOC(=O)C1Nc2ccc(C(=O)O)cc2C2C=CCC12` (stereo not given), the “inhibition” value is -7.98%.
For the compound `Cc1ccc(N2C(N)=C(C#N)C3(C(=O)N(C)c4ccccc43)C3=C2CC(C)(C)CC3=O)cc1Cl` (stereo not given), the “inhibition” value is 1.04%.
On to `COC(=O)CC1SC(=O)NC1=Nc1ccc(O)cc1` (stereo not given), for which the IC50 is 60.2 µM (active).
For the compound `COC(=O)/C(=C/Nc1ccc(O)cc1)[N+](=O)[O-]`, the half-maximal inhibitory concentration (IC50) is 23.9 µM (active).
`COc1ccc2nc(C)cc(SCC(=O)N/N=C/c3ccc(O)c(O)c3)c2c1`: the 50% inhibitory concentration (IC50) is 28 µM (active).
As to `Nc1ccc2nc(N)sc2c1`, the IC50 was 11 µM (active).
Still for that read-out and setting: then `COc1ccc2cc(OCC(=O)NNC(=O)Nc3ccc(F)cc3)ccc2c1`, with 65.5 µM (active); and `C=CCn1c(SCC(=O)Nc2ccc(O)cc2)nc2sc(CC)cc2c1=O`, with 37.1 µM (active).
`CCN(CC)CCOc1ccc2c(c1)C(=NNC(=O)c1ccccn1)c1cc(OCCN(CC)CC)ccc1-2`: the “inhibition” value was 25.5%.
Take `Cc1ccc(C)c(-n2sc3ccc(F)cc3c2=O)c1`: the “inhibition” value is 12.9%.
Take `CCOC(=O)/C(C#N)=C1/C(=O)N(Cc2ccccc2)c2ccccc21`: the “inhibition” value is 4.83%.
With `COc1cc(NC(=O)COC(=O)/C=C/c2ccc(O)c(OC)c2)cc(OC)c1`, the IC50 was 36.1 µM (active).
For `Oc1ccc(C=NNc2ccccn2)c(O)c1`, the IC50 is 20.8 µM (active).
With `O=C(CNCc1cccs1)Nc1ccc(N2CCCCCC2)cc1`, the “inhibition” value was 19.7%.
`Cc1ccccc1C1=C/C(=C(\SS/C(C(=O)c2ccc(OCC(=O)O)c(Cl)c2Cl)=C2\C=C(c3ccccc3C)SS2)C(=O)c2ccc(OCC(=O)O)c(Cl)c2Cl)SS1`: the “inhibition” value is 7.13%.
For the compound `COc1nc(N)nc(NC(=O)c2cccs2)c1N=O`, the “inhibition” value is 2.46%.
For `COc1ccc(C(=O)N2CCN(CCCc3ccccc3)CC2)cc1OC`, the “inhibition” value was 18.2%.
As for `Nc1ccc(C(=O)N/N=C/c2ccc(N3CCOCC3)s2)cc1`, the half-inhibitory concentration (IC50) was 19.5 µM (active).
For the compound `Nc1ccc(N2CCOCC2)c(Cl)c1`, the half-inhibitory concentration (IC50) was 51.3 µM (active).
For `O=C(Nc1ccccc1Cl)/C(Cl)=C(\Cl)S(=O)c1ccccc1` (stereo not given), the “inhibition” value is 5.09%.
Consider `O=C1CCN(c2ccccc2)N1`, for which the “inhibition” value was -2.46%.
The same measure, in the same setting: then `Cc1cc(C)c2c(c1)NC(C(=O)O)C1CC=CC21` (stereo not given), with -0.18%.
Still for that read-out and setting: the value for `CN1CCN(Cc2coc3c(Cl)cc(Cl)cc3c2=O)CC1` was 23%; that for `Cc1ncc(CO)c(/C=N/Nc2ccc(C(F)(F)F)cn2)c1O` was -1.58%.
In the case of `COc1cc(/C=N/NC(=S)NCCN2CCOCC2)ccc1O`, the IC50 was 21.8 µM (active).

What is called inhibition is the change of the read-out against control, counted positive when it falls. What is called IC50 is the concentration needed to halve the response being measured.
